# High-throughput results deposited in PubChem BioAssay by The Scripps Research Institute Molecular Screening Center.
# Sampled rows, rich in hits. Any-hit rate of the full collection: about 4.1%.
# ABHD5-PLIN5 inh: ABHD5-PLIN5 interaction inhibitors, primary screen, cell lysate, split luciferase complementation, luminescence | Split G. princeps luciferase complementation, 4 h | 360,000 tested, 0.78% active | inhibition, % at 4 µM;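 active means inhibition above the mean inhibition across every tested compound plus 3 SD, cut at about 22% in these data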;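 further: 0% = DMSO only wells and the 100% control is not disclosed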
# PRMT1 inh: PRMT1 methyltransferase inhibitors, primary screen, biochemical, fluorescence polarization | recombinant PRMT1, activity-based probe fluorescence polarization | inhibition, % at 2.79 µM | 370,000 tested, 1.3% active | AID 652257, 2013;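 active means inhibition above about 21% made by adding two undisclosed values, limit read from the data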
# UHRF1 binding: UHRF1 methylated DNA binding inhibitors, primary screen, counter-screen for MBD2 inhibitor project, biochemical, TR-FRET, human UHRF1, single concentration; E3 ubiquitin-protein ligase UHRF1 (Homo sapiens), Q96T88; UHRF1 binding to methylated oligo; inhibition, % at 4.4 µM; 370,000 tested, 0.75% active; in the data active means inhibition above about 21%;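 further: UHRF1 SRA domain binding a hemimethylated CpG hairpin DNA probe; 0% = median of test compound wells and 100% = reference inhibitor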
# Target sequence (Q96T88 whole entry, looked up, the tested form may be a part): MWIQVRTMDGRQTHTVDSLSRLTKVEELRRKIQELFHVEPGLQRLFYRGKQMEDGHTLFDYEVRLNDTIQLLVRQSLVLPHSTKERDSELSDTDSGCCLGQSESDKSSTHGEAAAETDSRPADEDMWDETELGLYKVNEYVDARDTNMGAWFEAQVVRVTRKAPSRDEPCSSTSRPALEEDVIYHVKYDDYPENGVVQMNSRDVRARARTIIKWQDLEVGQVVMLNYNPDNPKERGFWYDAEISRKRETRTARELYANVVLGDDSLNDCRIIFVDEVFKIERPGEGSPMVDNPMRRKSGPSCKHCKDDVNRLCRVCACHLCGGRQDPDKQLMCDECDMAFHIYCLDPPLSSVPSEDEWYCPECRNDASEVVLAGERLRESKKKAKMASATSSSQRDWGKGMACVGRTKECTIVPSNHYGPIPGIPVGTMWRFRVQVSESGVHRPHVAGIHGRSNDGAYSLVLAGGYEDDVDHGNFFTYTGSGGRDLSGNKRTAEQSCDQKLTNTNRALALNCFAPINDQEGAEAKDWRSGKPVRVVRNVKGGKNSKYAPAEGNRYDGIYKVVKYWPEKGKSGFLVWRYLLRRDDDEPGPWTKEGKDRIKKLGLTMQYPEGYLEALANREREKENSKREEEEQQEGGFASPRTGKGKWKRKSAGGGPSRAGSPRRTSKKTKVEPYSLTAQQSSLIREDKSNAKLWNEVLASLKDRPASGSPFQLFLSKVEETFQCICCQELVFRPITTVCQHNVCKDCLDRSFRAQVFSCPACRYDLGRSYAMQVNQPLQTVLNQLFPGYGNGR
# LEDGF integ inh: blockers of LEDGF/p75-dependent integrase strand transfer – biochemical, TR-FRET, high throughput, primary screen; HIV-1 integrase (with human LEDGF/p75); TR-FRET IN-LEDGF/p75 DNA integration, Eu/Cy5; inhibition, % at 3.7 µM; 370,000 tested, 0.64% active; AID 743269, 2014;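 active means inhibition above the screen-wide mean plus 3 SD, cut at about 13% in these data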;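 further: signal is the Cy5 over europium emission ratio at 671 and 618 nm; 0% = plate median of compound wells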
# rCAG RNA binder: binders of r(CAG) RNA repeats, primary screen, biochemical, fluorescence; r(CAG) RNA repeat, TO-PRO-1 dye displacement fluorescence; inhibition, % at 3 µM; 370,000 tested, 1.3% active; AID 651821, 2012;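 active means inhibition above the plate cutoff, the mean of all test compounds on that plate plus 3 SD, cut at about 35% in these data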;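 further: 0% = DMSO alone and 100% = 100 µM mitoxantrone as full dye displacement; higher means more dye released from RNA so lower well fluorescence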
# MBD2 inh: inhibitors of MBD2 binding to methylated DNA, primary screen, biochemical, TR-FRET, DNA-binding domain, human; Methyl-CpG-binding domain protein 2 (Homo sapiens), Q9UBB5; MBD2 binding to methylated oligonucleotide; inhibition, % at 4.4 µM; 370,000 tested, 0.31% active; AID 686964, 2013; in the data active means inhibition above about 13%
# * hit, by the source's call; x = not tested or not shown.
SMILES,ABHD5-PLIN5 inh,PRMT1 inh,UHRF1 binding,LEDGF integ inh,rCAG RNA binder,MBD2 inh
COc1ccc(-c2cc(C(=O)Nc3ccc(S(=O)(=O)Nc4onc(C)c4C)cc3)c3ccccc3n2)cc1,8,-2,3,60*,75*,3
CS(=O)(=O)N1CCC[C@]2(CC[C@H](CCC#N)O2)C1,x,-2,-1,1,2,0
CC(C)(C)NC(=O)c1nn2c(C(F)(F)F)cc(-c3ccccc3)nc2c1Br,-2,2,0,3,-1,-4
CC(=O)N1N=C2/C(=C/c3ccccc3)CCCC2C1c1ccccc1 (configuration not stated),0,-2,0,3,-5,3
O=C1CCCC2=C1C(c1ccc(O)c(O)c1)c1c(ccc3ncccc13)N2 (configuration not stated),-4,21*,0,1,5,1
COc1ccc(C(=O)/C=C/c2ccc(O)cc2)cc1,5,5,0,-2,3,0
CCOC(=O)c1ccc(N/C=C/C(=O)C(C)(C)C)cc1,-5,1,-1,-5,-9,4
COc1ccc2c(CN3CCCCC3)cc(=O)oc2c1,6,0,21*,-1,0,8
CCOC(=O)N1CCN(CCC(=O)c2ccc(OC)cc2)CC1,2,21*,3,-1,-3,-2
O=C(O)c1cccc(CN2C(=O)S/C(=C/c3ccccc3[N+](=O)[O-])C2=O)c1,4,7,-2,-8,14,-2
Cc1ccc(-c2c(NC(=O)Nc3ccc(F)cc3)nc3ncccn23)cc1,x,-4,-1,5,2,0
O=C(CSc1nccn(-c2ccc(Br)cc2)c1=O)NCc1ccccc1,-3,20,-1,0,-3,5
CN(N=Cc1ccccc1O)C(=O)c1ccccc1N,x,1,-1,1,0,-4
COc1ccc(-c2nc3ccc(C)cn3c2CC2CCCCC2)cc1OC,-2,5,22*,1,10,9
CCOC(=O)COc1ccc2ccccc2c1/C=C/[N+](=O)[O-],8,5,-1,-1,8,-1
O=C(CSc1nnc(C2COc3ccccc3O2)o1)N1CCCC1 (configuration not stated),7,23*,0,4,0,-4
O=C1C2CC=C(Cl)CC2C(=O)N1CCc1ccccc1 (configuration not stated),0,24*,-1,7,2,1
COc1cccc(CNS(=O)(=O)c2ccc(-n3cnnn3)c(C)c2)c1,4,-5,4,0,1,2
S=c1[nH]nc(-c2cc(-c3ccccc3)n[nH]2)n1/N=C/c1ccccc1,-4,3,-2,0,28,1
CS(=O)(=O)N1c2ccccc2C[C@H]1Cc1cc2ccccc2o1,x,1,-1,-3,x,2
O=C1N2CCc3ccccc3C2CS(=O)(=O)N1CCc1ccccc1 (configuration not stated),x,-5,-1,4,-1,-6
Cc1c(C(=O)NNc2cc(=O)n(C)c(=O)n2C)cccc1[N+](=O)[O-],10,23*,2,-3,7,10
O=C(NC1CCCCC1)C(c1ccncc1)N(Cc1ccc2c(c1)OCO2)C(=O)c1cnsn1 (configuration not stated),-1,4,21*,12,6,0
Clc1ccccc1Cn1ccc2ccc(-c3ccc4ccn(Cc5ccccc5Cl)c4c3)cc21,x,5,1,-2,16,-1
O=[N+]([O-])/C=C/c1c(OCc2ccccc2)ccc2ccccc12,84*,x,x,x,x,x
SMILES,ABHD5-PLIN5 inh,PRMT1 inh,UHRF1 binding,LEDGF integ inh,rCAG RNA binder,MBD2 inh
S=c1[nH]nc(-c2cc(-c3ccccc3)n[nH]2)n1/N=C/C(Br)=C/c1ccccc1,26*,4,-2,-3,33,3
CCOc1ccc(CCNC(=O)c2cc3sccc3n2Cc2cccc(C)c2)cc1OCC,x,-1,0,0,x,2
O=C(OCC#CCSc1nnc(-c2cc3ccccc3cc2O)o1)c1ccc(F)cc1,x,-4,2,2,x,-3
COc1cc(C(=O)c2ccccc2)c(OC)cc1C(=O)Nc1ccc(O)cc1,-5,1,27*,11,4,10
COc1ccc(C(=O)N2C=Cc3ccccc3C2C#N)cc1 (configuration not stated),-1,0,10,0,1,2
CC(C)C1=CC2C3C(=O)N(c4ccccc4)C(=O)C3C1C(=O)C2(C)O (configuration not stated),x,-3,-3,1,2,-6
N#Cc1ccc(-c2csc(NC3=NCCCCC3)n2)cc1,16,-4,39*,1,-2,3
COC(=O)[C@@]12CCCCC=C1N(CCc1ccc(Cl)cc1)C(=O)[C@H]2CC(=O)NCCCCc1ccccc1,x,1,1,-3,13,8
CC(=O)Nc1ccc(-n2c(C)ccc2-c2ccccc2)cc1,3,23*,3,-2,11,2
COc1cc2c(cc1[N+](=O)[O-])-c1ccccc1C2,0,-2,-2,4,4,-4
C=CCn1c(SCC(=O)NCC2CCCO2)nc2scc(-c3ccc(OC)cc3)c2c1=O (configuration not stated),-2,4,0,-3,-5,2
COC(=O)C1=C(C)Nc2[nH]c(=S)[nH]c(=O)c2C1c1ccc(O)cc1 (configuration not stated),4,25*,5,-5,13,0
CC1(C(=O)NS(=O)(=O)Cc2ccccc2C(F)(F)F)CCN1C(=O)Cc1ccccc1 (configuration not stated),5,1,3,0,14,5
O=C1CCC2(CCC(c3ccccc3)CC2)N1CCCO (configuration not stated),x,3,1,0,2,1
CCOc1ccc(C(=O)Nc2nnc(S(=O)(=O)Nc3ccccc3C)s2)cc1,3,2,-2,1,31,3
O=C(O)C1CSC(c2ccc3c(c2)OCO3)N1 (configuration not stated),-5,27*,-3,3,13,3
CCOc1cc(NC(=S)NCC2CCCO2)c(OCC)cc1NC(=O)c1ccccc1C (configuration not stated),2,-3,47*,1,-8,-1
COc1ccc(-c2ncn(CCc3ccccc3OC)c2CC(C)C)cc1,x,2,0,1,0,-2
